“And” between values parts separate entries of the source, which are not always exact repeats. Identical values can stand only once. This is part of a sample that, as a whole, favours compounds with a hit. Of some 83,000 tested, about 20% had one in any assay.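 Method: cells in 96-well plates; compound added at one concentration; 48 h incubation; percent growth measured; values under 10 scored active.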 The source made the active and inactive calls.

The test system of the test is MDA-MB-468 breast. As to the kind of experiment: NCI-60 one-dose screen, 48 h (100 = growth as untreated, 0 = no growth, -100 = all killed). Particulars: 10 µM unless noted.
Regarding `CCCCCCCCCCCCOC(=O)/C=C\C(=O)NC(N)=O`, the growth was 82.1% (inactive).

For `CCC(=O)Oc1cc(Cl)c(Cl)cc1Cl`, the growth was 113% (inactive).

For the compound `Cc1[nH]n(-c2cccc(Cl)c2)c(=O)c1/C=C1\C=Nc2ccc(Br)cc21`, the growth was 35.7% (inactive).

As to `O=C1CSC(c2ccccc2O)N1c1nnc(Cn2cnnc2)o1` (centres undefined), the growth is 96.2% (inactive).

With `Oc1ccc(/C=N/Nc2nc3ccccc3s2)c(O)c1`, the growth was 20.2% (inactive).

Turning to `Cc1cc(O)c(C2=NN(c3ccc(S(N)(=O)=O)cc3)C(c3ccc(N(C)C)cc3)C2)c(C)c1Cl` (centres undefined), the growth was 91.1% (inactive).

For the compound `Cn1cc(-c2csc(-c3cn(C(=O)OC(C)(C)C)c4ccc(Br)cc34)n2)c2ccnc(Cl)c21`, the growth was 5.4% (active).

`Nc1ccccc1SC(CC(=O)c1ccccc1)c1ccc([N+](=O)[O-])cc1` (centres undefined): the growth was 93.4% (inactive) and 81.8% (inactive).

With `C=C1C(=O)O[C@H]2[C@H]1CC/C(COC(=O)NCc1ccc(Cn3c(=O)sn(-c4ccc(Cl)cc4)c3=O)cc1)=C\CC[C@@]1(C)O[C@@H]21`, the growth was 22.6% (inactive).

Consider `N#Cc1c(Nc2cccc(Cl)c2)sc(C(=O)c2cc3cc(Cl)ccc3o2)c1N`, for which the growth is 100% (inactive).

With `N#Cc1ccc(C(=O)CSc2nc(Nc3ccc(S(N)(=O)=O)cc3)c3ccccc3n2)cc1`, the growth was 105% (inactive).

In the case of `Oc1[nH]c2ccccc2c1Nn1c(N=N/C=c2/ccc3c(c2)C=NN=3)n[nH]c1=S`, the growth is 107% (inactive).

Turning to `CC1(C)CC[C@]23CC[C@]4(C)[C@H](CC[C@@H]5[C@@]6(C)CCCNC(C)(C)[C@@H]6CC[C@]54C)[C@H]2[C@H]1OC3`, the growth was -50.5% (active).

As for `CCOc1cc(NC(=O)c2ccccc2)c(OCC)cc1N`, the growth was 112% (inactive).

Take `CCOC(=O)/C(O)=C(\C=N\C(=S)Nc1ccc(Cl)c(Cl)c1)C(=O)OCC`: the growth is 102% (inactive).

Turning to `O=C(CCCCCCNC(=O)c1csc(Br)n1)NO`, the growth is 26.6% (inactive).

With `CCc1ccc(CCC(=O)Nc2ncc(Cc3cc(Cl)ccc3Cl)s2)o1`, the growth is -23% (active).

For `COc1cc2ncnc(Nc3ccc(F)c(Cl)c3)c2cc1OCC(=O)N1CCN(c2ccccc2)CC1`, the growth is -17.5% (active).

`CCCCOc1nc2c(C)cccc2cc1-c1cc(-c2ccc(Cl)cc2)nc(-c2ccc(Cl)cc2)c1`: the growth was 102% (inactive).

Turning to `COc1ccc2c(c1)sc1nc(-c3ccccc3)c(-c3ccsc3)n12`, the growth was 32.5% (inactive).

With `O=C1c2ccccc2C(=O)c2c1cccc2-n1nnc2ccccc21`, the growth was 109% (inactive).

Turning to `CCN1Cc2c(/C=C/c3ccccc3)nc3ccc(OC)cc3c2N(c2cccc(Cl)c2)C1`, the growth was 48.3% (inactive).

Take `COC(=O)C1(C)CCC[C@]2(C)[C@H]3C[C@H]4C(C(C)C)=C[C@]3(CC[C@@H]12)[C@H]1[C@@H]4[C@@H](OCC#CCN2CCOCC2)CC[C@@H]1OCC#CCN1CCOCC1` (some centres undefined): the growth was 80% (inactive).

For `CCn1c(SCC(=O)c2ccc(Br)cc2)nnc1-c1cc2c([nH]c3ccccc32)c(-c2cccc(O)c2)n1`, the growth is 83.9% (inactive).

For `CO[C@H]1/C=C(/C)CCC[C@H](C)[C@H](O)[C@@H](C)C(=O)C(C)(C)[C@@H](O)CC(=O)O[C@@H]1/C(C)=C/c1csc(C)n1`, the growth was -23.3% (active).

Take `COc1ccc(/C=N/NC(=O)Cn2nnc3ccccc32)cc1`: the growth was 103% (inactive).

In the case of `C=C(C)[C@@H]1CC[C@]2(C(=O)NC3CCCCC3)CC[C@]3(C)[C@H](CC[C@@H]4[C@@]5(C)CC[C@H](N)C(C)(C)[C@@H]5CC[C@]43C)[C@@H]12`, the growth is 103% (inactive).

Regarding `Clc1ccc(-c2n[nH]c3c2Cc2ccccc2-3)cc1Cl`, the growth was 75.3% (inactive).

As to `COc1cccc(-c2nnc(N)o2)c1`, the growth is 90.3% (inactive).

With `[2H]C1([2H])[C@H](C)O[C@H](C)C([2H])([2H])N1c1ccc(NC(=O)c2cccc(-c3ccc(OC(F)(F)F)cc3)c2C)cn1`, the growth is 41.9% (inactive).

Take `C=CC(=O)Nc1cccc(-c2nc(SC)nc(NCCc3ccc(OC)c(OC)c3)c2C#N)c1`: the growth was 19.2% (inactive).

With `O=C(NC(=S)Nc1ccccn1)c1ccccc1`, the growth was 45.1% (inactive).

On to `CC(=O)Oc1csc(N(C(C)=O)c2cc(C(=O)O)cc(C(=O)O)c2)n1`, for which the growth is 95.2% (inactive).

Take `COc1ccc(NC(=O)c2nc(-c3cc(OC)c(OC)c(OC)c3)n(-c3cccc4ccccc34)n2)cc1OC`: the growth is 46.4% (inactive).

In the case of `O=CNCCc1ccccc1`, the growth is 97.8% (inactive).

On to `CC/C(=C(\c1ccc(Cl)cc1)c1ccc(OCCN2CCCCC2)cc1)c1ccc(O)cc1`, for which the growth was 22.4% (inactive).

In the case of `COc1cccc(CCNc2ncnc3c2ncn3Cc2nnc3c4ccccc4c(Cl)nn23)c1`, the growth was 57.4% (inactive).

As for `CN(C)c1ccc(/C=C2\C=C(c3ccccc3)N(CCc3ccccc3)C2=O)cc1`, the growth was 98.2% (inactive).

As for `C(=C\c1ccccc1)/CN1CCN(C(c2ccccc2)c2ccccc2)CC1`, the growth was 89.6% (inactive).

Values taken from PubChem BioAssay (NCI).
